Hit rate of the full screen: of about 360,000 compounds, about 3,000 (0.83%) were called active. The full list was thinned out, with actives kept by preference. Values without a mark were called inactive. Rule as the data show it: active = inhibition above about 38%; inactive = the rest.

In the experiment the target is G-protein coupled receptor 183 (Homo sapiens) (UniProt P32249). As to the kind of experiment: EBI2 receptor antagonists, beta-arrestin recruitment, primary screen, cell-based, luminescence, 7a,25-OHC stimulation, uHTS (AID 651636).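 Also: enzyme fragment complementation signal reports receptor beta-arrestin coupling in cells; 0% = agonist plus DMSO wells and 100% = wells without agonist.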 The note with it: 7a,25-OHC stimulated, at 5 µM, active compounds read high.
G-protein coupled receptor 183 (Homo sapiens), sequence (P32249 whole entry, looked up, the tested form may be a part): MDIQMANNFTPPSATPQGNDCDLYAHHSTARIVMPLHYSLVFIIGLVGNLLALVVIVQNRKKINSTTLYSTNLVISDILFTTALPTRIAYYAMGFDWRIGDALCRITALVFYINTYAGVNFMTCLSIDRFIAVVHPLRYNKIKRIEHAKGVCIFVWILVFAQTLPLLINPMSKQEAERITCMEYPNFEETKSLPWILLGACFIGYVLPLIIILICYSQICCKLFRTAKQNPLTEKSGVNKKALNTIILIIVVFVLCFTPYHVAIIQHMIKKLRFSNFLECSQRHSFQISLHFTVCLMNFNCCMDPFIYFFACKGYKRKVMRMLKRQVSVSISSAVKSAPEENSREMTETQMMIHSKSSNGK
Turning to `CC1=NNC(=O)C1Cc1c(Cl)cccc1Cl` (centres undefined), the inhibition is 9.3%.

For the compound `COc1cccc(N(CC(=O)NC2CCCC2)C(=O)Cn2nnc(-c3ccc(C)cc3)n2)c1`, the inhibition is 7.66%.

Turning to `COc1ccc(N2CCN(C(=O)COc3ccc4c(C)cc(=O)oc4c3)CC2)cc1`, the inhibition was -7.37%.

Turning to `CN1C[C@@H](CO)O[C@@H](n2cnc3c(N4CCN(CCO)CC4)ncnc32)C1`, the inhibition is 5.76%.

On to `O=C(CCc1ccccc1)NNC(=O)COc1ccc(Cl)cc1`, for which the inhibition was 38.4% (active).

For `COc1ccc(C(=O)CC(=O)c2ccc(C)cc2)c(O)c1`, the inhibition is -3.66%.

For the compound `O=C(Nc1ccc2c(c1)CCC2)c1cccc(S(=O)(=O)N2CCN(c3ccc(F)cc3)CC2)c1`, the inhibition is -5.81%.

As to `CC(C)(C)c1cc(CN2CCN(CCC#N)CC2)cc(C(C)(C)C)c1O`, the inhibition is 1.34%.

In the case of `CC(=O)c1ccc(NC(=O)CCc2nnc3ccc(NCc4ccco4)nn23)cc1`, the inhibition is -2.75%.

As to `O=C(CCCOc1ccccc1)NNC(=O)c1ccc(Cl)cc1`, the inhibition is 17.9%.

`CC(=O)NC(Cc1ccc(F)c(F)c1)C(=O)NC1CCN(C(=O)c2ccc(C)cc2)CC1` (centres undefined): the inhibition was 1.72%.

As for `CCOP(=O)(OCC)C(Cc1ccccc1)N=C(c1ccccc1)c1ccccc1` (centres undefined), the inhibition was 23.7%.

On to `CCCn1c(NC(=O)C23CC4CC(CC(O)(C4)C2)C3)nc2ccccc21`, for which the inhibition is -9.2%.

With `O=C(CN1CCN(S(=O)(=O)c2ccc(Cl)s2)CC1)NCc1ccc(Cl)cc1`, the inhibition is 15.5%.

With `Cc1ccc(S(=O)(=O)N2CCN(C(=O)COC(=O)c3c(C)cc(C)cc3C)CC2)c(C)c1`, the inhibition is 3.87%.

Turning to `COc1ccc(CN(Cc2ccco2)S(=O)(=O)c2ccc(S(=O)(=O)N3CCCC3)cc2)cc1`, the inhibition is -7.47%.

With `CC(=O)Nc1ccc(N2C(=O)CCC2=O)cc1C`, the inhibition is 4.9%.

`CCOC(=O)N1CCN(C(=O)COc2ccc(Br)cc2)CC1`: the inhibition is 89% (active).

Take `Cc1cc(Cl)c2oc(C(=O)NC(C)c3ccncn3)c(C)c2c1` (centres undefined): the inhibition was -2.48%.

In the case of `N#CC(=C1SC=CS1)c1nc(-c2ccccc2)cs1`, the inhibition was -66.2%.

For the compound `CSc1ccc(Cl)c(C(=O)OCC(=O)N2CCNC2=O)c1`, the inhibition was 5.05%.

For the compound `CCCOC(=O)c1c(NC(=O)c2cnn3c2NC(c2ccccc2)CC3C(F)(F)F)sc2c1CCCC2` (centres undefined), the inhibition is -7.48%.

Consider `Cc1ccc(C(=O)c2coc3ccc(O)c(CN(C)C)c23)cc1`, for which the inhibition was -7.39%.

As for `COc1ccc(NC(=O)N2CCC(Cc3ccccc3)CC2)cc1`, the inhibition is 65.5% (active).

As to `CCN1CCN(c2ccc([N+](=O)[O-])cc2C(=O)c2ccc(Cl)cc2)CC1`, the inhibition was 8.05%.

For the compound `O=C(CSc1ccccc1)Nc1cc(Cl)ccc1Oc1ccccc1`, the inhibition is 63.2% (active).

For `CCc1ccc(Nc2ncc3c(n2)CC(c2ccco2)CC3=O)cc1` (centres undefined), the inhibition is 14.2%.

For the compound `c1ccc(-c2cnc(CN3CCN(c4ccccc4)CC3)o2)cc1`, the inhibition was 3.15%.

Consider `CC(CNc1ccc([N+](=O)[O-])cc1)NC(=O)c1ccccc1Br` (centres undefined), for which the inhibition was 28.5%.

Turning to `Cc1ccc(N2CC(C(=O)Nc3ccc(S(=O)(=O)N4CCCC4)cc3)CC2=O)cc1C` (centres undefined), the inhibition was 45.4% (active).

`Cc1cccc(N=C2SC(C)CN2C(=O)CN2C(=O)NC3(CCCC3)C2=O)c1` (centres undefined): the inhibition was 8.85%.

For `Cc1cccc(N=C2NC(=O)/C(=C/c3cn(C)c4ccccc34)S2)c1`, the inhibition was 45% (active).

On to `CC1(Cc2ccccc2C#N)C(=O)Nc2ccc(-c3ccc4[nH]ccc4c3)cc21` (centres undefined), for which the inhibition is 47.3% (active).

In the case of `N#CC(=C1CCCC1)c1nc(-c2ccc(Cl)cc2)cs1`, the inhibition is 54.1% (active).

Regarding `Cc1ccc(-c2c(C)n([O-])c3c([n+]2=O)CCC3)cc1`, the inhibition is 0.406%.

For the compound `CC(=O)Nc1ccc(SCC(=O)Nc2ccccc2Oc2ccccc2)cc1`, the inhibition is 6.4%.

For the compound `O=C(COc1ccccc1)Nc1ccc(N2CCN(C(=O)c3cccs3)CC2)cc1`, the inhibition was 3.87%.

For `CC(=O)c1ccc(S(=O)(=O)N2CCN(c3nc4c(C)c(C)ccc4cc3C#N)CC2)cc1`, the inhibition is 15.8%.

On to `CN1C(=O)CC(N2CCN(c3ccccn3)CC2)C1=O` (centres undefined), for which the inhibition is 1.43%.

As to `CCC1Nc2ncnc(N3CCN(c4ccccc4)CC3)c2N(Cc2ccc(Cl)cc2)C1=O` (centres undefined), the inhibition was 68.8% (active).

As to `O=C(NCN1CCN(CCO)CC1)c1cnccn1`, the inhibition is -9.7%.

For `CC[C@]12c3[nH]c4cc(CCC(=O)N(C)C)ccc4c3CCN1C(=O)[C@@H](CC(=O)NCc1ccco1)C[C@@H]2C(=O)N1CCN(C(=O)c2ccco2)CC1`, the inhibition is -5.36%.

Take `O=C(COc1nsnc1N1CCOCC1)Nc1ccccc1Cl`: the inhibition is -1.57%.

In the case of `O=C(NNc1c2ccccc2nc2ccccc12)c1cc2ccccc2cc1O`, the inhibition is 44.6% (active).

For `CCc1nc2ccc(C(=O)N3CCN(c4cccc(Cl)c4)CC3)cc2nc1CC`, the inhibition is -4.92%.

For `COc1ccc(-c2cn(-c3ccc(OC)cc3)c(=S)[nH]2)cc1`, the inhibition was 86.5% (active).

`C=CC[C@H](CC(=O)N(CCO)Cc1ccccc1)C(=O)N[C@@H](COC(=O)[C@@H](CC=C)Cc1ccc(F)cc1)Cc1ccccc1`: the inhibition is 27%.

With `O=C(NCCN1CCCC(O)C1)c1cc(COc2c(F)cccc2F)on1` (centres undefined), the inhibition was -9.61%.

Consider `CN(C)C(CNC(=O)Cc1ccc([N+](=O)[O-])cc1)c1ccccc1` (centres undefined), for which the inhibition was -5.83%.

As for `CCOc1ccc(C(C)=O)cc1COC(=O)c1cnc(Cl)c(Cl)c1`, the inhibition was 43.3% (active).

Regarding `COc1ccc(OC)c(C(=O)c2coc3ccc(O)c(CN4CCOCC4)c23)c1`, the inhibition was 37% (active).

As to `COc1ccc(-c2cc(C3CCN(c4ncccc4[N+](=O)[O-])CC3)[nH]n2)cc1`, the inhibition is 37.5% (active).

Take `CCOc1ccc(CCNC(=O)C(CC)n2nc(C)n3c(cc4sccc43)c2=O)cc1OCC` (centres undefined): the inhibition was 0.672%.

Consider `CCCCn1nnnc1C(c1cc2ccccc2o1)N(C)Cc1ccc(Cl)c(Cl)c1` (centres undefined), for which the inhibition is 15.8%.

Consider `CC(=O)NC12CC3CC(C1)CC(C(=O)N1CCN(C(=O)c4ccco4)CC1)(C3)C2`, for which the inhibition is 1.98%.

As for `Cc1cccc(CS(=O)(=O)c2ncc(Cl)c(C(=O)Nc3ccc(F)cc3)n2)c1`, the inhibition was 30.8%.

For the compound `O=C(Nc1ccc2c(c1)OCO2)C1CC(c2c(F)cccc2Cl)=NO1` (centres undefined), the inhibition was 0.962%.

With `C/C=C/C=C/C(=O)OCC(=O)Nc1ccc(Cl)cc1`, the inhibition is 1.78%.

Turning to `CC(NC(=S)NC1CCCCC1)C(c1ccccc1)N1CCOCC1` (centres undefined), the inhibition is -1.91%.

With `CN(C)C(=S)N=c1ssc(=S)n1Cc1ccco1`, the inhibition was -5.43%.

Turning to `COC(=O)[C@@]12C[C@@H](CC(=O)NCCCCc3ccccc3)C(=O)N(Cc3ccccc3)C1=CCC(C)(C)C2`, the inhibition is 17.4%.

As for `Cc1cc(S(=O)(=O)N2CCOCC2)ccc1OCC(=O)N1CCOCC1`, the inhibition was -8.03%.

Turning to `COc1ccccc1NC(=O)CSc1nnc(Cc2cccn2C)n1-c1ccc(F)cc1`, the inhibition was 9.51%.

On to `CCOC(=O)c1cnc(SCc2nc(N)nc(Nc3ccc(OC)cc3)n2)nc1N`, for which the inhibition was -2.38%.

As to `CC(C)C[C@@H]1COc2cc(N3CCC[C@@H]3CO)ccc2S(=O)(=O)N1`, the inhibition was -0.978%.

For the compound `O=C(CN1CCN(S(=O)(=O)c2ccc(Cl)s2)CC1)N1CCCCC1`, the inhibition was -6.5%.

For the compound `O=C1/C(=C\c2ccc([N+](=O)[O-])cc2)CS(=O)(=O)C/C1=C/c1ccc([N+](=O)[O-])cc1`, the inhibition was 50.3% (active).

Take `COc1ccc(CCNC(=O)CCn2c(=O)c3ccccc3n(CC(=O)NCC3CCCO3)c2=O)cc1OC` (centres undefined): the inhibition is -15.5%.

Consider `COc1ccccc1N1CCN(c2nc(C)cc(=O)[nH]2)CC1`, for which the inhibition is -15.3%.

In the case of `CO[C@@H]1CN(C)C(=O)c2cc(NC(=O)C3CC3)ccc2OC[C@H](C)N(C(=O)CN2CCOCC2)C[C@@H]1C`, the inhibition was -1.87%.

Consider `CCC(C(=O)OC)n1cnc2c(oc3ccccc32)c1=O` (centres undefined), for which the inhibition was 3.69%.

`O=C(NCc1ccc(Cl)cc1)C(=O)NCC1CCCN1S(=O)(=O)c1cccs1` (centres undefined): the inhibition was -11.1%.

Regarding `Cc1ccc(CN2CC(C(=O)N3CCN(S(=O)(=O)c4ccccc4)CC3)CC2=O)cc1` (centres undefined), the inhibition is 3.15%.

For `CC1(c2nnc(Cc3ccccc3)o2)CC(c2ccccc2F)=NO1` (centres undefined), the inhibition is -4.25%.

Take `Cc1nc2ccc(C(=O)N3CCN(c4ccccc4)CC3)cc2s1`: the inhibition is 65.3% (active).

With `CCN(C(=O)CSc1ncnc2sccc12)c1c(N)n(Cc2ccccc2)c(=O)[nH]c1=O`, the inhibition is -7.44%.

As for `O=C1C=C(c2cccc(Cl)c2)C[C@@H](c2ccc(F)cc2)C1`, the inhibition is 22.1%.

Turning to `CS(=O)(=O)N1CCc2nc(-c3ccccc3)sc2C1`, the inhibition is 1.2%.

Consider `COc1cc(/C=C(/NC(=O)c2ccccc2)C(=O)Nc2cccc(O)c2)c([N+](=O)[O-])cc1OC`, for which the inhibition was 5.05%.

In the case of `CS(=O)(=O)N1CCN(C(=O)CSc2ccccc2)CC1`, the inhibition was 4.92%.

For `Cc1ccc(C(=O)N2CCCc3ccccc32)c(Cl)c1`, the inhibition is 10.8%.

As for `CCNC(=O)COc1cc(C)c(Br)c(C)c1`, the inhibition was -7.22%.

`COc1cccc(CNC(=O)C2CCN(S(=O)(=O)c3cccc4cccnc34)CC2)c1`: the inhibition was -6.22%.

Turning to `COc1ccc(Nc2ncc(C(=O)N3CCN(c4ccccc4OC)CC3)c3ccccc23)cc1`, the inhibition is -13.1%.

Consider `O=S(=O)(c1ccc(Sc2nnc3ccccn23)nc1)N1CCOCC1`, for which the inhibition is -9.4%.

With `COC1=C/C(=C/c2c(N)n3nc(CC(=O)N4CCOCC4)sc3nc2=O)C=CC1=O`, the inhibition was -0.898%.

Regarding `CC(C)(C)C(=O)Nc1cccc(-c2ccc[nH]2)n1`, the inhibition was -1.86%.

`COc1ccc(O)c(/C=N/N=C/c2cccc([N+](=O)[O-])c2)c1`: the inhibition is 1.28%.

As to `Cc1c(CN2CCCC(C(=O)c3cccc(Cl)c3)C2)c(=O)n(-c2ccccc2)n1C` (centres undefined), the inhibition is 5.82%.

In the case of `CC(=O)Nc1ccc(CNc2nc(NCCN(C)C)nc3cc(-c4ccccc4)sc23)cc1`, the inhibition is 0.94%.

Turning to `COc1ccc(Sc2ccc(NC(=O)c3cccc(Cl)c3)cc2C#N)cc1`, the inhibition is 19.1%.

Take `O=C(C[C@H]1CC[C@@H](NC(=O)c2ccncc2)[C@@H](CO)O1)NCC1CC1`: the inhibition was -1.01%.

For the compound `O=C(CCNS(=O)(=O)c1ccccc1)NCCSc1ccc(Br)cc1`, the inhibition was 51.2% (active).

Take `COc1ccc(N(CC(=O)Nc2cc(OC)ccc2OC)S(=O)(=O)c2c(C)noc2C)cc1`: the inhibition is 65.5% (active).

A word on the inhibition: it is the relative decrease from the control value, in per cent.
